CYP2C19 activ: cytochrome P450 2C19 (human) activation | recombinant CYP2C19, luciferin-H EGE luminescence; stronger effect = higher value; 0 = fully inhibited enzyme, 1 = untreated enzyme | 96,000 tested, under 10 active | P33261 | activation factor at 5 µM | AID 1025;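 active means activation factor of at least 2 at 5 µM in the primary screen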;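 further: 0 = wells with 2.5 mM tranylcypromine and 1 = vehicle-only wells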
Target sequence (P33261 whole entry, looked up): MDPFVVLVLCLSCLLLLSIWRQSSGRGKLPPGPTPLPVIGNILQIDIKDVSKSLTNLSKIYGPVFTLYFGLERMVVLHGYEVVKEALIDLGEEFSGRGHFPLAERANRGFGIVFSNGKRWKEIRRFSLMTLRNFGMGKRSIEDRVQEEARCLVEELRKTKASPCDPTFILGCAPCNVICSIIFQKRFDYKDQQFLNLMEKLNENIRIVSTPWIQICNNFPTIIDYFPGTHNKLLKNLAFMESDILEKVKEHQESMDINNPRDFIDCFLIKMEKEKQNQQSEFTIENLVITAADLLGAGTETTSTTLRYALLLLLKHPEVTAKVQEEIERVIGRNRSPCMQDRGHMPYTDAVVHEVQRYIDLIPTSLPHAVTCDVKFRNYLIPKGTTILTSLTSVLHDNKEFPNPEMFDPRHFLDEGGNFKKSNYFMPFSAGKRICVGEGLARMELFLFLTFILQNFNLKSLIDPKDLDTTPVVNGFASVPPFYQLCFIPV
CYP2C9 act: increases human cytochrome P450 2C9 activity; recombinant CYP2C9, luciferin-H conversion, luminescence; stronger effect = higher value; factor 1 = untreated enzyme, 0 = blocked; activation factor at 5 µM; 1.4% of 96,000 active;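 active means activation factor of 2 or more for CYP2C9 at a 5 µM dose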;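 further: 0 = sulfaphenazole-blocked wells and 1 = vehicle-only wells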
sEH activator: soluble epoxide hydrolase (human) activation; P34913; purified human sEH enzymatic activity, activator screen; activation, % at 2 µM; 0.04% of 91,000 active; AID 717; in the data active means activation above about 37%
CYP2C19 inh: blocks human cytochrome P450 2C19. P33261. CYP2C19 Supersomes, luciferin-H EGE luminescence, 30 min. inhibition, % at 5 µM. 21% of 96,000 active;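 active means CYP2C19 inhibition above a set limit at 5 µM in the primary screen, cut at about 50% in these data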;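 further: plate controls were negative control wells for no effect and 2.5 mM tranylcypromine positive control for full effect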
CYP2C9 inhib: human CYP2C9 inhibition; 20% of 96,000 active; inhibition, % at 5 µM; AID 777; P11712; CYP2C9 Supersomes, luciferin-H conversion, luminescence;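 active means blocking of liver enzyme CYP2C9 beyond about 50% at 5 µM, limit read from the data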
sEH inh: blocks human soluble epoxide hydrolase activity | inhibition, % at 2 µM | recombinant human sEH enzymatic activity assay | 0.34% of 91,000 active; in the data active means inhibition above about 80%
The depositor's hits bear a star; · = not tested or not shown. The list is not random: actives were taken first. Their share in the collection is about 27%.

SMILES	CYP2C19 activ	CYP2C9 act	sEH activator	CYP2C19 inh	CYP2C9 inhib	sEH inh
COc1ccc(OCc2nnc(SCC(=O)N3CCCc4ccccc43)n2-c2ccc(C)cc2)cc1	0.4	0.1	-6.2	61.6*	86.9*	4.3
CCc1c(-c2ccccc2)nc2nc(C)c(C)nn12	1	1.2	-7.6	0.8	-17.1	6.5
O=C(CCN1CCc2ccccc2C(c2ccccc2)C1)c1ccc2c(c1)OCCO2 (stereo unspecified)	0.7	0.5	-0.1	29.4	54.6*	-0.8
O=C1OC(Oc2ccccc2)(c2ccccc2)c2ccccc21 (stereo unspecified)	0.6	0.5	-2.5	44.3	54.4*	4.2
Cc1nc(SCC(=O)c2ccccc2)n[nH]1	0.6	0.5	9.4	37.6	52.2*	-11.1
CC(CN(C)Cc1ccccc1)OC(=O)C1COc2ccccc2O1 (stereo unspecified)	0.9	1.1	·	6.3	-9.8	·
Cc1cccc(OC(=O)CN2C(=O)C3C4CCC(C4)C3C2=O)c1C (stereo unspecified)	0.7	0.9	0.6	30.5	6.1	0.2
CC(C)(Oc1ccc(Cl)cc1)C(=O)OCC(=O)Nc1ncc(Cl)cc1Cl	0.1	0.5	-13.6	91.3*	48.2	16.6
O=C(CCC1CCCC1)N1CCN(C2CCCC2)CC1	0.3	0.9	·	73.4*	11.3	·
CCOc1ccc(CN(C)CC(=O)c2c(N)n(Cc3ccccc3)c(=O)n(CC)c2=O)cc1OC	1.2	1.3	9.6	-16.5	-30.8	-11.7
COC(=O)c1cn(NC(=O)c2cccnc2)c(=O)c2ccccc12	1.1	0.9	-4.7	-8.3	6.7	2.9
O=C(Nc1cccc(C(F)(F)F)c1)C1CCCCC1	0.1	0.3	-7.4	86.8*	68.7*	8.3
O=C(O)c1cc(-c2ccncc2)nc2ccc(S(=O)(=O)N3CCOCC3)cc12	0.9	0.4	7.9	6.9	59.6*	-9.0
COc1cc([N+](=O)[O-])ccc1NC(=O)CCCOc1cccc(C)c1C	0.8	1	-1.5	15.4	-4.7	1.6
CCC(CC)C(=O)N1CCN(Cc2ccc3c(c2)OCO3)CC1	0.9	1.1	-5.1	10.8	-6.7	3.3
CC(C)(C)C1=C(C#N)C(c2ccc3c(c2)OCO3)C(C#N)=C(N)O1 (stereo unspecified)	0.1	0.1	·	88.6*	89.7*	·
CCOC(=O)C1CCN(C(=O)Cc2ccc(C)cc2)CC1	0.8	0.5	2.0	20.9	51.6*	-0.6
COc1ccc(S(=O)(=O)N2CCCCCC2)cc1C(=O)OCC(=O)NC(N)=O	0.9	0.8	12.9	10.1	21.2	-13.5
CCOC(=O)c1ccc(OCc2c(C)noc2C)cc1	0.3	0.2	7.5	74.9*	78.6*	-6.5
COC(=O)c1sccc1NC(=O)c1cc2c(s1)CCCC2	0.6	0.4	20.0	36.2	61.2*	-13.4
COc1ccc(CC(=O)Nc2oc(-c3ccccc3)c(-c3ccccc3)c2C#N)cc1OC	·	·	0.1	·	·	-0.5
Cc1nn(CC(=O)Nc2ccc3c(c2)oc2ccccc23)c(=O)c2ccccc12	0.6	1	-14.8	39.7	1.1	14.4
CCOC(=O)N1CCC(Nc2ncnc3c2cnn3-c2ccc(Cl)cc2)CC1	0.9	0.9	1.7	11.2	6.3	-3.6
COCCNC(=O)c1ccc2c(=O)n(Cc3ccco3)c(SCC(=O)NC3CCCC3)nc2c1	0.5	0.2	-5.0	51.7*	80.6*	7.0
CCOC(=O)C1=C(C)NC(=O)NC1c1ccc(C)o1 (stereo unspecified)	0.9	0.9	·	7.8	11.9	·
SMILES	CYP2C19 activ	CYP2C9 act	sEH activator	CYP2C19 inh	CYP2C9 inhib	sEH inh
Cc1ccc(S(=O)(=O)N(C)CC(=O)N2CCCc3ccccc32)cc1	0.7	2.7*	-6.0	29.5	-172.4	0.8
CCN(C(=O)c1ccc(C(C)(C)C)cc1)c1nnc(Cn2nnc3ccccc32)s1	0.7	0.5	-7.6	25.7	51.8*	8.2
COc1cc(C=O)ccc1OCc1c(C)noc1C	0.2	0.5	-8.8	84.7*	47.6	7.2
CCC1SC2=NC(C)=C(C(=O)OC)C(c3ccc(C(=O)OC)cc3)N2C1=O (stereo unspecified)	0.1	0.5	-4.6	92.8*	49.3	5.0
Cc1cccc(-n2c(O)c(C=Nc3c(C)n(C)n(-c4ccccc4)c3=O)c3ccccc3c2=O)n1	0.8	0.6	-0.9	16.0	36.3	1.2
Nc1c(-c2ccccc2)n[nH]c1-c1ccccc1	0.3	0.6	-1.6	75.0*	40.5	1.9
CC1CCN(S(=O)(=O)c2ccc3c(c2)oc(=O)n3CC(=O)N2CCc3ccccc3C2)CC1	0.7	0.6	2.4	30.3	42.0	-5.2
c1cncc(CSc2nnc(-c3cccnc3)n2Cc2ccco2)c1	0.9	0.7	12.2	10.5	29.3	-14.6
c1ccc(C2(CNc3ccccn3)CCCC2)cc1	0.5	0.6	-7.6	54.9*	43.9	4.3
CC1CCCN(CCCNC(=O)CCn2nc(-c3ccccc3)ccc2=O)C1 (stereo unspecified)	1	0.1	-0.1	-4.3	87.0*	2.7
COc1ccc(OC)c(C2=NOC(C(=O)Nc3ccccc3SC)C2)c1 (stereo unspecified)	0.1	1.3	-0.4	86.4*	-33.4	-0.3
CCOC(=O)c1c(NC(=O)Cc2cccs2)sc2c1CCCC2	0.9	0.6	-2.4	10.2	42.8	5.2
CCOC(=O)c1c(-c2cccs2)csc1NC(=O)CSc1ncn[nH]1	0.1	0.1	2.2	86.1*	94.7*	-4.1
CCOc1ccc(C(=O)NCCc2ccccc2)cc1	0.6	0.6	-46.4	43.0	42.0	45.1
C=CCN1C(=O)C2C(C(=O)NCc3ccccc3)C3(C)C=CC2(O3)C1C(=O)NC(C)(C)C (stereo unspecified)	1.1	1	15.6	-11.2	-4.5	-16.9
O=C(CSc1nc2cc(Cl)ccc2s1)c1ccco1	0.1	0.9	·	88.9*	12.6	·
CCOC(=O)N/C(N)=N/c1nc2ccccc2s1	0.7	1	-7.4	26.5	-3.1	8.0
CCC(c1nnnn1CCOC)N(Cc1cc2c(C)cc(C)cc2[nH]c1=O)CC1CCCO1 (stereo unspecified)	0.9	0.8	-8.2	10.9	20.6	7.2
COC(=O)c1[nH]c2cc(OC)ccc2c1NC(=O)CCN1CCN(c2ccccc2)CC1	1.1	0.3	8.6	-12.5	66.9*	-9.6
O=C(O)CN(Cc1ccccc1)S(=O)(=O)c1ccc(F)cc1	1.2	0.5	0.7	-15.4	47.0	1.7
Cc1noc(C)c1COC(=O)c1ccc(S(=O)(=O)NCc2ccco2)cc1	0.3	0	2.1	72.3*	99.6*	-2.7
Cc1ccc(S(=O)(=O)N2CCCC(C(=O)Nc3cccnc3)C2)cc1 (stereo unspecified)	0.9	0.9	-6.0	9.1	9.7	8.1
Cc1ccc(S(=O)(=O)Nc2cc(C(=O)N3CCOCC3)ccc2N2CCCCC2)cc1	0.6	0.4	3.8	36.8	57.2*	-2.0
C=CCn1c(-c2cccc(Cl)c2)n[nH]c1=S	0.5	0.9	-10.9	48.9	11.5	9.7
COCCNCCOc1ccccc1-c1ccccc1	0.4	0.9	6.0	59.1*	13.0	-9.8
COCCOC(=O)C1=C(C)OC(N)=C(C#N)C1c1ccco1 (stereo unspecified)	·	·	13.1	·	·	-11.3

Screens (PubChem BioAssay)
